Test results from PubChem BioAssay.
The source made the active and inactive calls. Unless noted, the rule behind the calls is not given here.

Key:
[1] = compounds binding Alexa647 anti-His antibody – biochemical, small-molecule microarray, 635 nm fluorescence, artefact control for SMM control protein annotation, primary screen (AID 1128); conditions: higher = more signal;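 note: score merges feature fluorescence with signal-to-noise for each printed compound spot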
[2] = test system: Human papillomavirus type 1a E7 protein (residues 1-88); test: HPV1a E7 small-molecule binders, primary screen, biochemical, small-molecule microarray, residues 1-88, 635 nm (AID 1129); conditions: small-molecule microarray binding, fluorescence 635 nm; higher = more signal
[3] = target: Focal adhesion kinase 1 (Homo sapiens) (UniProt Q05397); test: PTK2 protein binding on printed compound slides – biochemical, small-molecule microarray, 635/667 nm fluorescence, BSA, DTT, primary screen (AID 1130); conditions: 635 nm fluorescence, higher = more signal;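 note: composite of spot emission at 667 nm and signal to noise over triplicate slides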
[4] = test system: Fibrinogen (Alexa647-labelled); test: Alexa647-fibrinogen binding to printed small molecules – biochemical, small-molecule microarray, 635/667 nm fluorescence, artefact control for SMM control-protein annotation, profiling panel (AID 1131); conditions: fibrinogen-A647 binding fluorescence, higher = more signal;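 note: z-score merges 667 nm fluorescence with per-spot signal-to-noise over triplicate slides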
[5] = target: Follistatin (Homo sapiens) (UniProt P19883); test: FST protein binding to printed compounds – biochemical, small-molecule microarray, 635/667 nm fluorescence, primary screen (AID 1132); conditions: 635 nm fluorescence, higher = more signal
[6] = target: Fibroblast growth factor 2 (Homo sapiens) (UniProt P09038); test: basic fibroblast growth factor binding to printed compounds – biochemical, small-molecule microarray, 635/667 nm fluorescence, primary screen (AID 1133); conditions: FGF2, fluorescence 635/667, higher = more signal
[7] = JC-1 mitochondrial potential readout, lung cancer cells – cell-based, A549, JC-1 fluorescence, basal, 24 h, 100 nL, profiling panel (AID 1138); conditions: higher = more signal;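 note: A549 lung adenocarcinoma cells under basal conditions with no added stimulus; test concentration not given here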
Lefty1 = Lefty1 protein binding to printed compounds – biochemical, small-molecule microarray, 635/667 nm fluorescence, primary screen (AID 1139); conditions: fluorescence 635/667, higher = more signal
[8] = test system: wheat germ agglutinin (Triticum aestivum), Alexa647-labelled; test: Alexa647-WGA lectin binding to printed small molecules – biochemical, small-molecule microarray, 635/667 nm fluorescence, artefact control for SMM control-protein annotation, profiling panel (AID 1140); conditions: WGA-A647 binding, 635 nm fluorescence, higher = more signal;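 note: score merges 667 nm feature emission with signal to noise over triplicate slides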
[9] = target: Luciferin 4-monooxygenase (Photinus pyralis) (UniProt P08659); test: inhibition of purified Photinus pyralis luciferase – biochemical, luminescence, purified enzyme, 2006 set, primary screen (AID 1141); conditions: purified firefly luciferase, SteadyGlo luminescence, 30 min; higher = more signal, called active from +8 up or from −8 down;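 note: cell-free assay with purified firefly luciferase at 100 ng per well in PBS; test concentration not given here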
[10] = test system: Wnt5a (protein binding on small-molecule microarray); test: small molecules binding Wnt5a protein – biophysical, small-molecule microarray, 635/667 nm fluorescence, primary screen (AID 1142); conditions: 635 nm fluorescence, higher = more signal;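 note: fluorescence read at 667 nm with signal to noise per printed feature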
[11] = ATP-based viability of Huh7 replicon cells – cell-based, CellTiter-Glo luminescence, basal, 48 h, cytotoxicity control for HCV replication inhibitor project, primary screen (AID 1143); conditions: higher = more signal, called active from +8 up or from −8 down;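 note: Huh7 hepatoma cells carrying a hepatitis C replication reporter with no stimulus; test concentration not given here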
[12] = Pseudomonas biofilm growth suppression – PAO1 strain, BacTiter-Glo luminescence, LB-PBS, primary screen (AID 1144); conditions: P. aeruginosa PAO1 biofilm, 12 h, higher = more signal
[13] = basal CRE-LacZ reporter activity in PC12 – cell-based, unstimulated, primary screen (AID 1145); conditions: no forskolin, luminescence, 4.5 h, higher = more signal, called active from +8 up or from −8 down
[14] = forskolin-driven CRE-LacZ activity in PC12 – cell-based, CRE-LacZ reporter, forskolin-stimulated, primary screen (AID 1146); conditions: luminescence, 4.5 h, higher = more signal, called active from +8 up or from −8 down;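 note: PC12 cells with 6xCRE LacZ reporter stimulated by forskolin 10 µM; beta-galactosidase reporter signal reflecting CREB driven transcription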
[15] = target: Streptavidin (Streptomyces avidinii) (UniProt P22629); test: compounds binding control protein streptavidin – biophysical, small-molecule microarray, 635/667 nm fluorescence, artefact control for SMM compound annotation, primary screen (AID 1147); conditions: higher = more signal;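 note: signal reflects streptavidin binding to arrayed compounds as a control protein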
[16] = probe aInhba binding on compound microarray – biochemical, small-molecule microarray, 635/667 nm fluorescence, primary screen (AID 1148); conditions: higher = more signal;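 note: score merges 667nm spot fluorescence with signal-to-noise for antibody binding to printed compounds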
Torsin-1A (Homo sapiens) [17] = target: Torsin-1A (Homo sapiens) (UniProt O14656); test: TOR1A wild-type binding on microarray – cell lysate, small-molecule microarray, lysate, 635/667 nm, primary screen (AID 1149); conditions: COS7 hTOR1A-WT lysate, 635 nm fluorescence, higher = more signal
Torsin-1A (Homo sapiens) [18] = target: Torsin-1A (Homo sapiens) (UniProt O14656); test: torsin A mutant lysate binding on microarrays – cell lysate, small-molecule microarray, COS7 lysate, 635/667 nm fluorescence, primary screen (AID 1150); conditions: COS7 hTOR1A mutant lysate, 635 nm fluorescence, higher = more signal;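 note: score pools 667 nm emission and signal to noise measuring lysate protein binding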
[19] = test system: Sonic hedgehog protein (Shh); test: Sonic hedgehog microarray binding compounds – biochemical, small-molecule microarray, 635/667 nm fluorescence, primary screen (AID 1151); conditions: 635 nm fluorescence, higher = more signal;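 note: Shh protein binding to compounds spotted on small-molecule microarray slides; score combines spot fluorescence intensity with signal-to-noise across triplicate slides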

Chain of Follistatin (Homo sapiens) (P19883 whole entry, looked up): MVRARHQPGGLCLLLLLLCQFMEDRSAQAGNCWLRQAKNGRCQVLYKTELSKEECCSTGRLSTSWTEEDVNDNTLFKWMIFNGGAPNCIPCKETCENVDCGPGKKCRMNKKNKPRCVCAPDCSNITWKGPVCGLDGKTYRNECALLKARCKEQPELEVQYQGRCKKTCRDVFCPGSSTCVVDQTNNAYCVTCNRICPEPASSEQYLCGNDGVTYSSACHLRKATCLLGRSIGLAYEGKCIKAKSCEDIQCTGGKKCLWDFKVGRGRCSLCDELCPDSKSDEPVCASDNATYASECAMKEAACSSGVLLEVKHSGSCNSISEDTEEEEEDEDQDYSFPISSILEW
Chain of Luciferin 4-monooxygenase (Photinus pyralis) (P08659 whole entry, looked up): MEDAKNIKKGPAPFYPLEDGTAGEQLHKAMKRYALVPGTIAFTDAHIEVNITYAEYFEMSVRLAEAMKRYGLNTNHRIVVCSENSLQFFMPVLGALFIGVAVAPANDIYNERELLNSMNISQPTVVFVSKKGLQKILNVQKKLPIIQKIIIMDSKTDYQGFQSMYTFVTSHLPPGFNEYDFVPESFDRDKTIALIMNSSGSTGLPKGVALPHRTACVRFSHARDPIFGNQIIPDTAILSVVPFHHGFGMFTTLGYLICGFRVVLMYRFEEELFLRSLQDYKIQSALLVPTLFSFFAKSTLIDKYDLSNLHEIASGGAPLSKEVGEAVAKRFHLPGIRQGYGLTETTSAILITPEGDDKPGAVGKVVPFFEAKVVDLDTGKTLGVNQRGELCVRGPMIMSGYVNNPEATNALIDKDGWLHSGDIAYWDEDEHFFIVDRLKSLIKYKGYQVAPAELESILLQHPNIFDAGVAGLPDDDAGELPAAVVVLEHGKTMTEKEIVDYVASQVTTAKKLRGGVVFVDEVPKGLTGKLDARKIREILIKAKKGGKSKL
Chain of Fibroblast growth factor 2 (Homo sapiens) (P09038 whole entry, looked up): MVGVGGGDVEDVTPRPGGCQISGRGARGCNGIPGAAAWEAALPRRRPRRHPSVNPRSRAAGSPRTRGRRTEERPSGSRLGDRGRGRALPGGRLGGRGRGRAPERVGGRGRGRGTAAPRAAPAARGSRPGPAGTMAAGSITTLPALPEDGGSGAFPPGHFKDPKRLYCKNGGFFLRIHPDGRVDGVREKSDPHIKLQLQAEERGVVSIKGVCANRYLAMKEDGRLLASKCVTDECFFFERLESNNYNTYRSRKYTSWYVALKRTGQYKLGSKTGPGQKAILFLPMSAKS
Chain of Streptavidin (Streptomyces avidinii) (P22629 whole entry, looked up): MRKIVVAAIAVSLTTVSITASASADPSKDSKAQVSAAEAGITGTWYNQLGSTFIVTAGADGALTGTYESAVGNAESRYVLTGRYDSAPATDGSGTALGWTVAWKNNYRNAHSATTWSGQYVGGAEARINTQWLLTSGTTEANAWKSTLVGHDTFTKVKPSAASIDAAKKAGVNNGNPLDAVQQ
Chain of Focal adhesion kinase 1 (Homo sapiens) (Q05397 whole entry, looked up): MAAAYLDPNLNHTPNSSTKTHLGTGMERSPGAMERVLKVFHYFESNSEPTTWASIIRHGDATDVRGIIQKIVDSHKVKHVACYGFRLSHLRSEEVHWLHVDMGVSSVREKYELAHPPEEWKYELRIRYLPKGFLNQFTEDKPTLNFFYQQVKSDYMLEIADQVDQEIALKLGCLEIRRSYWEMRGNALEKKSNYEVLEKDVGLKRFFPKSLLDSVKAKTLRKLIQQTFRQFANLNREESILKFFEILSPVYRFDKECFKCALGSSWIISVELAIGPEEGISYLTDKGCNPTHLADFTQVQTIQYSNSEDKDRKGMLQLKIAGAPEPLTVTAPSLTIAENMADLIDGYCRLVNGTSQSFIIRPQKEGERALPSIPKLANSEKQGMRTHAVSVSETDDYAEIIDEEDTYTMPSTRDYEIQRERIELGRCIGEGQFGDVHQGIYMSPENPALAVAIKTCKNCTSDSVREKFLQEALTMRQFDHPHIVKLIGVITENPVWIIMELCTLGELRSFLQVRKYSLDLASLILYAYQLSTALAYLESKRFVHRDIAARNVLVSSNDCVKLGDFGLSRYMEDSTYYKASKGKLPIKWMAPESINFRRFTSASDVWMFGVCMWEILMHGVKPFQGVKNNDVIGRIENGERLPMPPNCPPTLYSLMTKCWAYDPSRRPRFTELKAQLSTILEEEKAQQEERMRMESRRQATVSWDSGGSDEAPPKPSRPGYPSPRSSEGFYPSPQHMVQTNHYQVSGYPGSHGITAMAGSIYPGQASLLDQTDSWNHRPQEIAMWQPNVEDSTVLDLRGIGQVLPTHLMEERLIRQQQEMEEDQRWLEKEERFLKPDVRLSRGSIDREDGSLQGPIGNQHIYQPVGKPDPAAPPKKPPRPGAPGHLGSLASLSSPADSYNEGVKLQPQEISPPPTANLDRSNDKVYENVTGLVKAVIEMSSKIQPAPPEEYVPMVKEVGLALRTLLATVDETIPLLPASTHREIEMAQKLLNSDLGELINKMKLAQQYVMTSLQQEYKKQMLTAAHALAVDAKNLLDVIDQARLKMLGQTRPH
Chain of Torsin-1A (Homo sapiens) (O14656 whole entry, looked up): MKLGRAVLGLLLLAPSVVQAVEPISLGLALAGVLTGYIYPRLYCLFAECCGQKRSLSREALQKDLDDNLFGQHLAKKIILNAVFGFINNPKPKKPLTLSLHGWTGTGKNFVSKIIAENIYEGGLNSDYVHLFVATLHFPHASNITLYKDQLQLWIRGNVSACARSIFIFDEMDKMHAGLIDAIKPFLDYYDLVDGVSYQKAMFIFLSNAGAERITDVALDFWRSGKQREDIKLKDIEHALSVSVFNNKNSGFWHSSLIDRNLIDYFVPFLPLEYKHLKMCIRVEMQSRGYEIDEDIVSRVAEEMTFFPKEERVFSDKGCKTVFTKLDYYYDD

Structure (SMILES)	composite z-score [1]	composite z-score [2]	composite z-score [3]	composite z-score [4]	composite z-score [5]	composite z-score [6]	z-score [7]	composite z-score (Lefty1)	composite z-score [8]	z-score [9]	composite z-score [10]	z-score [11]	z-score [12]	z-score [13]	z-score [14]	composite z-score [15]	composite z-score [16]	composite z-score (Torsin-1A (Homo sapiens) [17])	composite z-score (Torsin-1A (Homo sapiens) [18])	composite z-score [19]
COCCOC(=O)N1C(=O)[C@@]2(c3cc(C#CCCO)ccc31)[C@H](c1ccccc1OCCO)N1[C@H](c3ccccc3)[C@H](c3ccccc3)OC(=O)[C@H]1[C@@H]2C(=O)N1CCCCCCC1	1.35	1.17	0.624	0.857	1.39	1.58	-0.383	1.65	1.14	-0.0558 (inactive)	0.405	-3.64 (inactive)	-1.29 (inactive)	-1.15 (inactive)	0.481 (inactive)	1.31	1.45	1.22	0.34	1.97
C=C(C)[C@@H]1CC=C(C(O)C2C=CC3C(=O)N(c4ccccc4)C(=O)C3N2Nc2ccc(C#N)cc2)CC1 (stereo not given in full)	0.526	1.26	0.423	0.999	1.25	0.13	-0.517	0.0839	1.32	-0.251 (inactive)	0.335	-0.133 (inactive)	-1.68 (inactive)	0.433 (inactive)	-0.345 (inactive)	1.48	0.361	0.202	0.454	-0.0706
COCCOC(=O)N1C(=O)[C@@]2(c3cc(C#CCC(C(=O)OC)C(=O)OC)ccc31)[C@H](C(=O)NC[C@H](O)c1ccccc1)[C@H]1C(=O)O[C@H](c3ccccc3)[C@H](c3ccccc3)N1[C@@H]2c1ccc(OCCO)cc1	1.02	1.19	0.427	0.891	1.4	1.58	-1.58	1.32	0.309	-0.997 (inactive)	-0.157	-1.01 (inactive)	0.366 (inactive)	0.895 (inactive)	-0.102 (inactive)	0.688	-0.0804	-0.012	0.367	1.69
COc1ccc(C(=O)Nc2cccc(CN3C(=O)[C@]4(O[C@H](CCn5cc([C@H](O)c6ccccc6)nn5)[C@@H]([Si](C)(C)c5ccc(OC)cc5)[C@@H]4C)c4ccccc43)c2)cc1	1.07	0.514	0.31	0.242	1.19	0.348	0.456	0.752	0.12	0.889 (inactive)	0.194	-7.81 (inactive)	-0.568 (inactive)	-0.36 (inactive)	-0.413 (inactive)	0.192	-0.183	0.0107	0.205	1.69
O=C1C2C=CC(C(O)c3ccc(I)cc3)N(Nc3ccccc3)C2C(=O)N1c1ccccc1 (stereo not given)	1.45	1.19	0.83	0.907	0.862	0.0891	-0.0457	-0.358	1.44	-0.102 (inactive)	0.478	-0.167 (inactive)	-0.379 (inactive)	-0.522 (inactive)	0.32 (inactive)	1.88	0.151	-0.087	0.36	0.0756
